This experiment relates to thyroid hormone receptor (endogenous TRα and TRβ). Further details: species or system GH3-TRE-Luc (rat pituitary); GH3-TRE-Luc luciferase reporter, antagonist mode against 1 nM T3, loss of signal, qHTS. The settings on record: read-out: Average AC50 (uM) GH3-TRE-Antag, antagonist mode, 1 nM T3, no GH3 cytotoxicity hit.
As a reminder, the AC50 is the midpoint of the concentration-response curve, whichever way the signal moves. With `CSC1=N[C@@](C)(c2ccccc2)C(=O)N1Nc1ccccc1` [Fenamidone], the AC50 was 6.3 µM.

With `CCCCC(CC)COC(=O)c1ccccc1C(=O)O` (stereo not shown) [MEHP], the AC50 was determined as 70.2 µM.

Turning to `CC(C)(O)c1cnn2c(-c3ccc(F)c(-c4c(F)cccc4C#N)c3)cnc2n1` [PharmaGSID_47330], the half-maximal activity concentration (AC50) is 42.1 µM.

Turning to `NNC(N)=S` [Thiosemicarbazide], the AC50 amounted to 59.3 µM.

Values taken from article PMC6792352, “Limited Chemical Structural Diversity Found to Modulate Thyroid Hormone Receptor in the Tox21 Chemical Library” (Environmental Health Perspectives, 2019).
